Inconclusive results are not listed. Calls of active or inactive are those of the source. Unless noted, the call rests on the fitted dose curve; in most records, active means well fitted curve in the direction sought with a large enough effect; inconclusive means small, poorly fitted or top-dose-only effect, or another doubt; inactive means no such curve, though single readings can be large; an effect the other way counts as inactive or inconclusive.
Tests used:
[1] = Cell Viability - BJ (AID 421; calls by dose curve;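 further: potency means the concentration at half of the fitted maximal effect; cells exposed to compound for 40 hours at 37 °C before readout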); conditions: BJ fibroblast viability, qHTS
Method in brief: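 Luminescent ATP signal (CellTiter-Glo, 20 min at room temperature) served as the read-out of viable BJ cells after 40 hours of compound treatment. Responses were scaled between DMSO and 100 uM tamoxifen, and AC50 values were obtained by Hill modeling.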

[2] = Cell Viability - Jurkat (AID 426;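 active means dose-dependent loss of cell ATP signal giving a full or clear fitted curve, ranked by lower potency value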;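 further: potency means the concentration at half of the fitted maximal effect; cells exposed to compound for 40 hours at 37 °C before ATP read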); conditions: qHTS
Method in brief: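 Luminescent ATP read-out (CellTiter-Glo, 20 min at room temperature) after 40 hr compound exposure at 37 °C of Jurkat E6-1 cells, 5000/well. Decreased ATP taken as cytotoxicity; AC50 from standard Hill equation.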

[3] = Cell Viability - Hek293 (AID 427;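 active means compounds whose dose-response curve shows a full or clear partial loss of cell viability, called from curve shape rather than a numeric limit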;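 further: potency means the concentration at half of the fitted maximal effect; cells exposed to compound for 40 hours at 37 °C before reading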); conditions: qHTS
Method in brief: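 Luminescent ATP read-out (CellTiter-Glo, 20 min RT) after 40 hr compound exposure at 37 °C in complete medium. Signal normalized to DMSO (basal) and 100 uM tamoxifen (100% inhibition); concentration-response fitted with the standard Hill equation to give AC50.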

[4] = Cell Viability - HepG2 (AID 433; calls by dose curve;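 further: potency means the concentration at half of the fitted maximal effect; potency for ATP loss meaning cytotoxicity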); conditions: qHTS
Method in brief: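 Read-out is luciferase-based quantitation of cellular ATP as a measure of viable HepG2 cells after 40 h treatment at 37 °C. Signal decrease is scaled between DMSO-only and 100 uM tamoxifen controls, with AC50 fitted by the Hill equation.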

[5] = Cell Viability - SK-N-SH (AID 435; calls by dose curve; further: potency means the concentration at half of the fitted maximal effect); conditions: SK-N-SH neuroblastoma cell viability qHTS
Method in brief: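 Luminescent ATP signal served as the viability read-out after 40 hours of compound treatment of human neuroblastoma SK-N-SH cells. Concentration-response data, scaled between DMSO and 100 uM tamoxifen, gave AC50 values by standard Hill modeling.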

[6] = molecular target: Mitogen-activated protein kinase 10 (Mus musculus) (UniProt Q61831); test: JNK3 AlphaScreen Assay (AID 530; active means well fitted curve in either direction with a large enough effect, not every such curve was filed as active;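 further: kinase came from lysate of stimulated human HepG2 cells; signal reports phosphorylation of biotinylated GST-cJun 1-79 at Ser73 with 10 µM ATP; on the % scale 0 is the no-effect control and ±100 the full control effect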); conditions: JNK3 lysate, c-Jun phosphorylation; series mostly up to 57.1 µM
Method in brief: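 Biotinylated GST-cJun(1-79) served as substrate for JNK3 in HepG2 lysates stimulated with IL-1beta and TNF-alpha. ATP was 10 uM final, pH 7.6. Ser73 phosphorylation was quantified by AlphaScreen (680 nm excitation).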

[7] = Cell Viability - N2a (AID 540); conditions: N2a mouse neuroblastoma cell viability; activity change, negative = cytotoxicity: at 92.2 µM (top of the series);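 further: plate controls were DMSO alone for no effect and tamoxifen control for full effect; nearly all actives have a fitted effect of over 45% in size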
Method in brief: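 N2a mouse neuroblastoma, 1500 cells/well, 5 hr settle; compound 40 hr, 37 °C; CellTiter-Glo 20 min RT; luminescence; Hill-fit AC50.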

[8] = Cell Viability - NIH 3T3 (AID 541); conditions: NIH 3T3 cell viability, qHTS; activity change, negative = cytotoxicity: at 92.2 µM (top of the series);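 further: plate controls were DMSO alone for no effect and tamoxifen positive control for full effect; nearly all actives have a fitted effect of over 25% in size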
Method in brief: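 qHTS format; 40 hr compound exposure, 37 °C; CellTiter-Glo luminescence (cellular ATP) read-out after 20 min at RT. Decrease in ATP = cytotoxicity; AC50 from standard Hill fit.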

[9] = Cell Viability - HUV-EC-C (AID 542); conditions: HUV-EC-C endothelial cell viability, qHTS; series mostly up to 92.2 µM; further: on the % scale 0 is the no-effect control and ±100 the full control effect; nearly all actives have a fitted effect of over 35% in size
Method in brief: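 Luminescent ATP read-out (CellTiter-Glo, 20 min room temperature) after 40 hr compound treatment of HUV-EC-C cells at 37 °C. Concentration-response data fitted with the standard Hill equation to give AC50; tamoxifen and doxorubicin served as positive controls.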

[10] = Cell Viability - H-4-II-E (AID 543); conditions: H-4-II-E rat hepatoma viability; series mostly up to 92.2 µM; further: on the % scale 0 is the no-effect control and ±100 the full control effect; nearly all actives have a fitted effect of over 35% in size
Method in brief: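 qHTS, rat hepatoma H-4-II-E, 1500 cells/well; 40 hr compound exposure, 37 °C; CellTiter-Glo ATP luminescence after 20 min RT; AC50 by standard Hill fit.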

[11] = Cell Viability - SH-SY5Y (AID 544); conditions: SH-SY5Y neuroblastoma cell viability; viability change, negative = cytotoxic: at 92.2 µM (top of the series); further: nearly all actives have a fitted effect of over 55% in size
Method in brief: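 SH-SY5Y, 1500 cells/well, 5 hr pre-incubation 37 °C; cpd 40 hr 37 °C; CellTiter-Glo 20 min RT; luminescence (ATP) read. qHTS concentration-response, Hill fit → AC50. Tamoxifen, doxorubicin as positive controls.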

[12] = Cell Viability - Renal Proximal Tubule (AID 545); conditions: renal proximal tubule cells viability, primary cells of rat origin; series mostly up to 91.7 µM; further: nearly all actives have a fitted effect of over 40% in size
Method in brief: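 Luminescent ATP signal (CellTiter-Glo) served as the viability read-out after 40 hr compound exposure of freshly isolated rat proximal tubule cells at 37 °C. Concentration-dependent ATP loss was fitted with the Hill equation to give AC50.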

[13] = Cell Viability - Mesenchymal (AID 546); conditions: mesenchymal cells viability, qHTS; series mostly up to 91.7 µM;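 further: cells exposed to compound for 40 hours before reading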
Method in brief: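 In this qHTS cytotoxicity format, glomerulus-derived human mesenchymal kidney cells received compound for 40 hr, then luciferase-based ATP quantitation. Concentration-response data were fitted with the Hill equation.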

[14] = Cellular Toxicity (caspase-3) HepG2 (AID 654); conditions: HepG2 caspase-3 activation, luminescence; series mostly up to 92.2 µM;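 further: cells exposed to compound for 16 hours before reading; 0% = DMSO alone and 100% = caspase signal from 100 µM tamoxifen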
Method in brief: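 Luminescent Caspase-Glo 3/7 readout after 16 hr compound exposure of human hepatocellular carcinoma HepG2 cells at 37 °C; qHTS concentration-response, normalized DMSO = 0%, 100 uM tamoxifen = 100%; AC50 by standard Hill equation.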

[15] = Cellular Toxicity (caspase-3) Jurkat (AID 655); conditions: Jurkat caspase-3 activation, luminescence; caspase-3 activation: at 92.2 µM (top of the series), DMSO = 0%, tamoxifen = 100%;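 further: cells exposed to compound for 16 h at 37 °C before reading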
Method in brief: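 5000 Jurkat cells/well; compound 16 hr, 37 °C; Caspase-Glo 3/7 added, 20 min RT; luminescence read. Norm: DMSO = 0%, tamoxifen 100 uM = 100%. AC50, Hill model.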

[16] = Cellular Toxicity (caspase-3) HUV-EC-C (AID 656); conditions: HUV-EC-C cells, caspase-3 activation (apoptosis), vehicle = 0, 100 µM tamoxifen = 100%; series mostly up to 92.2 µM
Method in brief: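 qHTS; HUV-EC-C, 1000 cells/well; 5 hr settle, 16 hr cmpd, 37°C; Caspase-Glo 3/7, 20 min RT; luminescence. Norm: DMSO = 0%, tamoxifen 100 uM = 100%. Hill-fit AC50.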

[17] = Cellular Toxicity (caspase-3) SHSY5Y (AID 657); conditions: SH-SY5Y caspase-3 activation, DMSO zero, 10 µM staurosporine = 100%; series mostly up to 91.7 µM;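 further: cells exposed to compound for 16 hours at 37 °C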
Method in brief: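 qHTS, SH-SY5Y, 1500 cells/well, 5 h pre-incubation 37 °C; compound 16 h 37 °C; Caspase-Glo 3/7 1 h RT; luminescence. Norm.: DMSO = 0, 10 uM staurosporine = 100%. Hill fit → AC50.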

[18] = Cellular Toxicity (caspase-3) BJ (AID 658); conditions: BJ fibroblasts, luminescence, normalized: DMSO 0%, staurosporine 100%; series mostly up to 91.7 µM;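 further: cells exposed to compound for 16 hours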
Method in brief: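 Plated BJ cells (1000/well) rested 5 hr, received compound for 16 hr at 37 °C, then Caspase-Glo 3/7 reagent for 1 hr at room temperature before luminescence reading.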

[19] = Cellular Toxicity (caspase-3) MRC-5 (AID 659); conditions: MRC-5 cells, luminescence, normalized: DMSO 0%, 10 µM staurosporine 100%; series mostly up to 91.7 µM
Method in brief: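 Apoptosis readout in MRC-5 cells: luciferase light generated after caspase 3/7 cleaves a peptide-aminoluciferin substrate, measured post 16 hr compound incubation at 37 °C.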

[20] = Cell Viability - MRC5 (AID 434; calls by dose curve;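 further: potency means the concentration at half of the fitted maximal effect; cells exposed to compound for 40 hours at 37 °C; potency reflects cytotoxicity seen as loss of intracellular ATP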); conditions: MRC5 lung fibroblast viability, qHTS
Method in brief: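 Decrease in intracellular ATP, quantified by luciferase light output, reflects compound toxicity toward MRC5 cells exposed for 40 hr in complete culture medium. Concentration-response curves, scaled between DMSO and 100 uM tamoxifen, gave AC50 values.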

C1CCC2OC2C1 (stereo unspecified)
inactive: Potency [1] > 92 µM | Potency [2] > 92 µM | Potency [3] > 92 µM | Potency [4] > 92 µM | Potency [5] > 92 µM | outcome [6] | activity change, negative = cytotoxicity [7] -14.9% | Potency [8] | Potency [9] | Potency [10] | Potency [11] | Potency [12] | Potency [13] | Potency [14] | caspase-3 activation [15] 0.319% | outcome [16] | outcome [17] | outcome [18] | outcome [19]

Nc1cccc([N+](=O)[O-])c1
inactive: Potency [1] > 92 µM | Potency [2] > 92 µM | Potency [3] > 92 µM | Potency [4] > 92 µM | Potency [5] > 92 µM | outcome [6] | activity change, negative = cytotoxicity [7] -10.1% | Potency [8] | Potency [9] | Potency [10] | Potency [11] | Potency [12] | Potency [13] | Potency [14] | caspase-3 activation [15] 0.664% | outcome [16] | outcome [17] | outcome [18] | outcome [19]

CC=O
inactive: Potency [1] > 92 µM | Potency [2] > 92 µM | Potency [3] > 92 µM | Potency [4] > 92 µM | Potency [5] > 92 µM | outcome [6] | activity change, negative = cytotoxicity [7] 1.14% | Potency [8] | Potency [9] | Potency [10] | Potency [11] | Potency [12] | Potency [13] | Potency [14] | caspase-3 activation [15] -1.03% | outcome [16] | outcome [17] | outcome [18] | outcome [19]

CC(C)c1ccccc1
inactive: Potency [1] > 92 µM | Potency [2] > 92 µM | Potency [3] > 92 µM | Potency [4] > 92 µM | Potency [20] > 92 µM | outcome [6] | activity change, negative = cytotoxicity [7] -8.99% | Potency [8] | Potency [9] | Potency [10] | Potency [11] | Potency [13] | Potency [14] | caspase-3 activation [15] -0.787% | outcome [16] | outcome [17] | outcome [18] | outcome [19]

c1ccc2n[nH]nc2c1
inactive: Potency [1] > 92 µM | Potency [2] > 92 µM | Potency [3] > 92 µM | Potency [4] > 92 µM | Potency [20] > 92 µM | outcome [6] | activity change, negative = cytotoxicity [7] -2.18% | Potency [8] | Potency [9] | Potency [10] | Potency [11] | Potency [12] | Potency [13] | Potency [14] | caspase-3 activation [15] 1.47% | outcome [16] | outcome [18] | outcome [19]

O=C(Cl)c1ccccc1[N+](=O)[O-]
inactive: Potency [1] > 92 µM | Potency [2] > 92 µM | Potency [3] > 92 µM | Potency [4] > 92 µM | Potency [20] > 92 µM | outcome [6] | activity change, negative = cytotoxicity [7] 0.882% | Potency [8] | Potency [9] | Potency [10] | Potency [11] | Potency [12] | Potency [13] | caspase-3 activation [15] 0.685% | outcome [16] | outcome [17] | outcome [18] | outcome [19]

CC(=O)OC(C)C
inactive: Potency [1] > 92 µM | Potency [2] > 92 µM | Potency [3] > 92 µM | Potency [4] > 92 µM | Potency [5] > 92 µM | outcome [6] | activity change, negative = cytotoxicity [7] 3.96% | Potency [8] | Potency [9] | Potency [10] | Potency [11] | Potency [12] | Potency [13] | Potency [14] | caspase-3 activation [15] -0.432% | outcome [16] | outcome [17] | outcome [19]

Cc1cccc2ccccc12
inactive: Potency [1] > 92 µM | Potency [2] > 92 µM | Potency [3] > 92 µM | Potency [4] > 92 µM | Potency [5] > 92 µM | outcome [6] | activity change, negative = cytotoxicity [7] -4.08% | Potency [8] | Potency [9] | Potency [10] | Potency [11] | Potency [12] | Potency [13] | Potency [14] | caspase-3 activation [15] -1.75% | outcome [16] | outcome [17] | outcome [18] | outcome [19]

CCOc1ccccc1N
inactive: Potency [1] > 92 µM | Potency [2] > 92 µM | Potency [3] > 92 µM | Potency [4] > 92 µM | Potency [5] > 92 µM | outcome [6] | activity change, negative = cytotoxicity [7] 1.87% | Potency [8] | Potency [9] | Potency [10] | Potency [11] | Potency [12] | Potency [13] | caspase-3 activation [15] 0.926% | outcome [16] | outcome [17] | outcome [18] | outcome [19]

CC(=O)c1cc(C)oc1C
inactive: Potency [1] > 92 µM | Potency [2] > 92 µM | Potency [3] > 92 µM | Potency [5] > 92 µM | outcome [6] | activity change, negative = cytotoxicity [7] -1.61% | Potency [8] | Potency [10] | Potency [11] | Potency [12] | Potency [13] | Potency [14] | caspase-3 activation [15] 0.691% | outcome [16] | outcome [17] | outcome [18] | outcome [19]

CCC(C)(C)OC
inactive: Potency [1] > 92 µM | Potency [2] > 92 µM | Potency [3] > 92 µM | Potency [20] > 92 µM | Potency [5] > 92 µM | outcome [6] | activity change, negative = cytotoxicity [7] -20.8% | Potency [8] | Potency [9] | Potency [10] | Potency [11] | Potency [12] | Potency [13] | Potency [14] | caspase-3 activation [15] 1.32% | outcome [16] | outcome [17] | outcome [18] | outcome [19]

CCCCCNCCCCC
inactive: Potency [1] > 92 µM | Potency [2] > 92 µM | Potency [3] > 92 µM | Potency [4] > 92 µM | outcome [6] | activity change, negative = cytotoxicity [7] 0.97% | Potency [8] | Potency [10] | Potency [11] | Potency [12] | Potency [13] | Potency [14] | caspase-3 activation [15] -1.44% | outcome [16] | outcome [17] | outcome [18] | outcome [19]

Cc1ccc(C(C)(C)C)cc1
inactive: Potency [1] > 92 µM | Potency [2] > 92 µM | Potency [3] > 92 µM | Potency [4] > 92 µM | outcome [6] | Potency [8] | Potency [9] | Potency [10] | Potency [11] | Potency [12] | Potency [13] | Potency [14] | caspase-3 activation [15] 1.39% | outcome [16] | outcome [17] | outcome [18] | outcome [19]

From PubChem BioAssay (NCATS)
